PBM binding z-score data for 40 sequences are collected here from the supplement of paper PMC6555819.

One assay deals with RARg:RXRa (NR concentration 270 nM, RXRa partner concentration 90 nM). The experiment in a line: PBM binding z-score (relative to random genomic background probes); higher = stronger binding; sequences stand for … in GC…GCGATTGACAGCGTAGAATGAAGG
In short, it runs like this: (§1)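 The probes on custom Agilent 4×180K protein-binding microarrays were double-stranded, with 34-nt variable regions bearing direct-repeat seeds, single-nucleotide variants, half-site ablations and random human genomic background sequences. Incubation lasted 1 h with ligand-free nuclear receptor dimers in PBS pH 7.4, 2% milk, 0.02% Triton X-100, 1 mM DTT, 0.2 mg/mL BSA and 0.4 mg/ml salmon testes DNA. Antibodies against each partner (one per run) detected bound dimers, and fluorescence scans were regression-normalized. Binding z-scores take the random background probes as reference.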
On to TCTAGCAGGCCAGAGGGCCACTCAAGAGGTACGG, for which the PBM binding z-score was -0.057.
For the sequence CAAACTAGGTCAAAGGTCCAAGTCGAGCCAACCA, the PBM binding z-score was 4.98.
The same measure, in the same setting: the result for CCTTACGGGTCACTCCCGGTTATAGCATCGGAGT reads 4.42; that for CGAACTAGGTCAAGGACAGTGACTCTCCGCACGC, 3.85.
Same read-out and setting: the result for GCCAGCAGGCCATTTGGGTCACTCAATGACGGGC reads 1.14; that for TCTTATAGGTAAAGGTGAAAGTCGAACGATATGA, 1.84.
The same measure, in the same setting: the same measure for TCTGCTAGGTCAGTTGTTCAGCTAACGAGCTGCC: 2.19; for CATACAGTGTCAGCTAGGCCAGAGTAGGGACGGC: 0.397; for CGCACGAGGGCATGAGTTGATAGCAAATGCCGAT: 1.1.
Sequence TAGCCTAGGTCATTGGGCGAGTATAGTACGCATC had a PBM binding z-score of 3.77.
The same measure, in the same setting: the same measure for AGCACGAGGGCACGCTGAGTTGATAGCAGAGTAG: 1.97; for GCAGACAGGTGAAACTCAGGTAACTCAGGGTGGC: 1.03; for ACTAGTTGGTCAGCGGAGGTCACACACAATTCGG: 3.96.
Still for that read-out and setting: the result for TCTATTAGTTGAAGGGCTACCGACGAGTCCGTTT reads 0.0303; that for CGTCCAAGGTGAAGGTCAGTGAAAGAGACTCGAA, 3.39; that for CCGACTGGGGCAAAGGTTACCTTACTCAGTACGA, 3.15.
On the same count and under the same terms, the same measure for TCATATAGGTAAAGGTGAAAGTGGAACGATATGA: 1.71; for CCGACTGGGACAAGGTTACCATAACGCACAGCCA: 0.731.
Sequence TCTCGGAGGACCCGAAAGGTCAGAGCTCGACATC had a PBM binding z-score of 3.92.
The same measure, in the same setting: the result for CGTCAAGGTTCAAGGTAACGTAACAGAAAGCAGC reads 3.11.
Same read-out and setting: the result for CCTACTGGGCCAAAGGTAATTGATTCCAATGCTC reads 0.0107; that for TCTTGTAGATCGAGCAGGTTAAGAAAGCCTGAGT, -0.28.
With CAAACTAGGTCACCGGAAGGTCAAGGTCCGCATG, the PBM binding z-score worked out at 8.53.
Same read-out and setting: the result for TGAACGAGGTTATAAGATCAGGGAACGTTGCAAA reads 1.53; that for ACTAGTTGGTCAGCTGAGGTCTCACACAATTCGG, 0.511; that for CAAACTAGGTAACGAAAGGTCAAAGTCGAATGAC, 5.68.
CCTATTAGTTGACCATAAGGGCAACCGAAGCTCG: the PBM binding z-score was 1.31.
In the case of TCGAGTAGGTAAGTCGGGGCATTCAGCCAACATA, the PBM binding z-score is -0.527.
Same read-out and setting: the same measure for CGAACGAGGGCATGAATTGATAGCAAATGCCGAT: 0.899; for TCACCAAGGTGAGCTGAGGTCGTTGATCCAACTC: 1; for ACAGACAGGTGAGTGAAGGTAACTCAGCTGGACG: 0.297.
As for ACTAGCAGGCCGAGGGTCACTCAAGATTAGTCCG, the PBM binding z-score was 2.41.
Same read-out and setting: the same measure for CCTATTAGTTGACCATAAGGACAACCGAAGCTCG: 1.36; for AGTCAAAGTTCACTAGGTACCGTAAGATTCAGCT: 4.92.
On the same count and under the same terms, the result for GCTTACGGGTCAAAGGTTATAGAATGAATAGAAT reads 6.87; that for ATCTCTAGGTAACAAGTTCTGTGAAAGAGAGGAC, 0.565; that for ATCTTTAGGTAAAAGTTCAGTGAATCCCGAGGAT, 1.69.
Still for that read-out and setting: the result for CAAACTAGGTCAAGAGGTCAAAATCCGCTTCCCG reads 7.74; that for ACTAGCAGGCCAAGTTTGGGTCAGTCAAACAAAG, 1.65; that for TCTCGGAGGACACGAAAGGTCAGATCTCGACATC, 4.58.

The test system of another assay is RARg homodimer (NR concentration 270 nM). The description is as above. In short, it runs like this: as §1
The sequence TCTAGCAGGCCAGAGGGCCACTCAAGAGGTACGG showed a PBM binding z-score of -0.117.
On the same count and under the same terms, the same measure for CAAACTAGGTCAAAGGTCCAAGTCGAGCCAACCA: 5.05; for CCTTACGGGTCACTCCCGGTTATAGCATCGGAGT: 4.31; for CGAACTAGGTCAAGGACAGTGACTCTCCGCACGC: 4.74.
GCCAGCAGGCCATTTGGGTCACTCAATGACGGGC yielded a PBM binding z-score of 1.3.
On the same count and under the same terms, the same measure for TCTTATAGGTAAAGGTGAAAGTCGAACGATATGA: 1.45.
The same measure, in the same setting: the same measure for TCTGCTAGGTCAGTTGTTCAGCTAACGAGCTGCC: 3.35; for CATACAGTGTCAGCTAGGCCAGAGTAGGGACGGC: 0.832; for CGCACGAGGGCATGAGTTGATAGCAAATGCCGAT: 1.72.
Still for that read-out and setting: the result for TAGCCTAGGTCATTGGGCGAGTATAGTACGCATC reads 4.01; that for AGCACGAGGGCACGCTGAGTTGATAGCAGAGTAG, 2.42.
Turning to GCAGACAGGTGAAACTCAGGTAACTCAGGGTGGC, the PBM binding z-score worked out at 0.566.
Same read-out and setting: the same measure for ACTAGTTGGTCAGCGGAGGTCACACACAATTCGG: 4.21.
TCTATTAGTTGAAGGGCTACCGACGAGTCCGTTT showed a PBM binding z-score of 0.0781.
CGTCCAAGGTGAAGGTCAGTGAAAGAGACTCGAA: the PBM binding z-score is 3.88.
CCGACTGGGGCAAAGGTTACCTTACTCAGTACGA had a PBM binding z-score of 1.62.
Same read-out and setting: the same measure for TCATATAGGTAAAGGTGAAAGTGGAACGATATGA: 1.52; for CCGACTGGGACAAGGTTACCATAACGCACAGCCA: 0.756; for TCTCGGAGGACCCGAAAGGTCAGAGCTCGACATC: 4.15.
The same measure, in the same setting: the result for CGTCAAGGTTCAAGGTAACGTAACAGAAAGCAGC reads 2.71; that for CCTACTGGGCCAAAGGTAATTGATTCCAATGCTC, 0.0633; that for TCTTGTAGATCGAGCAGGTTAAGAAAGCCTGAGT, -0.423.
CAAACTAGGTCACCGGAAGGTCAAGGTCCGCATG returned a PBM binding z-score of 7.66.
The sequence TGAACGAGGTTATAAGATCAGGGAACGTTGCAAA gave a PBM binding z-score of 1.1.
Take ACTAGTTGGTCAGCTGAGGTCTCACACAATTCGG: the PBM binding z-score turned out to be 0.774.
The same measure, in the same setting: the result for CAAACTAGGTAACGAAAGGTCAAAGTCGAATGAC reads 5.08.
The sequence CCTATTAGTTGACCATAAGGGCAACCGAAGCTCG came in with a PBM binding z-score of 0.855.
For TCGAGTAGGTAAGTCGGGGCATTCAGCCAACATA, the PBM binding z-score is -0.571.
In the case of CGAACGAGGGCATGAATTGATAGCAAATGCCGAT, the PBM binding z-score was found to be 1.3.
On the same count and under the same terms, the result for TCACCAAGGTGAGCTGAGGTCGTTGATCCAACTC reads 0.829; that for ACAGACAGGTGAGTGAAGGTAACTCAGCTGGACG, 0.64.
The same measure, in the same setting: the same measure for ACTAGCAGGCCGAGGGTCACTCAAGATTAGTCCG: 2.14; for CCTATTAGTTGACCATAAGGACAACCGAAGCTCG: 1.28; for AGTCAAAGTTCACTAGGTACCGTAAGATTCAGCT: 5.92.
Still for that read-out and setting: the result for GCTTACGGGTCAAAGGTTATAGAATGAATAGAAT reads 5.16; that for ATCTCTAGGTAACAAGTTCTGTGAAAGAGAGGAC, 0.579.
In turn, ATCTTTAGGTAAAAGTTCAGTGAATCCCGAGGAT had a PBM binding z-score of 1.85.
CAAACTAGGTCAAGAGGTCAAAATCCGCTTCCCG displayed a PBM binding z-score of 7.02.
Still for that read-out and setting: the same measure for ACTAGCAGGCCAAGTTTGGGTCAGTCAAACAAAG: 0.925; for TCTCGGAGGACACGAAAGGTCAGATCTCGACATC: 4.87.
